Measured values taken from PubChem BioAssay AID1159580 (chemical genetic matrix, 2015).
Screen size: about 5,500 compounds; about 2,000 (36%) were called active. Roughly 18% stayed inconclusive and do not appear here. No stated cut-off is given here; in the data, active means normalized growth mostly below about 0.91 (no sharp cut-off); inconclusive means no clear call, values can overlap the other calls; inactive means mostly above about 0.92. The list shows a part of the results.

Assay: chemical genetic growth profiling, strain panel (AID 1159580);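 further: tested at 20 µM; growth read once vehicle control cultures reached saturation at 30 °C; 1 = growth at the plate median or of vehicle wells; lower values mean less growth of the strain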
Conditions: S. cerevisiae deletion strains, growth OD
[1] = locus YDL101C, strain DUN1, hits give low values
[2] = locus YHR030C, strain SLT2, hits give low values

Measured: normalized growth

Brc1ccc(-c2csc(-c3ccncc3)n2)cc1
active: [1] 0.888 | locus YDR052C, strain DBF4, hits give low values 0.892 | locus YDR054C, strain cdc34, hits give low values 0.862 | locus YDR226W, strain ADK1, hits give low values 0.895 | locus YER133W, strain GLC7, hits give low values 0.683 | locus YFL009W, strain cdc4, hits give low values 0.878 | locus YGR040W, strain KSS1, hits give low values 0.59 | locus YGR052W, strain FMP48, hits give low values 0.41 | locus YGR092W, strain DBF2, hits give low values 0.443 | [2] 0.312 | locus YJL095W, strain BCK1, hits give low values 0.149 | locus YJR066W, strain TOR1, hits give low values 0.24 | locus YKL203C, strain TOR2, hits give low values 0.221 | locus YLR113W, strain HOG1, hits give low values 0.315 | locus YNL183C, strain NPR1, hits give low values 0.257 | locus YNL207W, strain RIO2, hits give low values 0.839 | locus YOR119C, strain RIO1, hits give low values 0.306 | locus YOR231W, strain MKK1, hits give low values 0.488 | locus YPL153C, strain RAD53, hits give low values 0.609 | locus YPL204W, strain HRR25, hits give low values 0.64 | locus YPL256C, strain CLN2, hits give low values 0.578 | strain NNK1, hits give low values 0.875
inactive: locus YAR019C, strain CDC15, hits give low values 0.909 | locus YBL105C, strain PKC1, hits give low values 0.943 | locus YBR135W, strain CKS1, hits give low values 0.904 | locus YBR136W, strain MEC1, hits give low values 0.916 | locus YBR160W, strain CDC28, hits give low values 0.904 | locus YDL017W, strain CDC7, hits give low values 0.923 | locus YDL028C, strain MPS1, hits give low values 0.92 | locus YDL108W, strain KIN28, hits give low values 0.932 | locus YDL132W, strain cdc53, hits give low values 0.94 | locus YDL214C, strain PRR2, hits give low values 0.848 | locus YDR477W, strain SNF1, hits give low values 0.705 | locus YER123W, strain YCK3, hits give low values 0.703 | locus YFL029C, strain CAK1, hits give low values 0.911 | locus YFR003C, strain YPI1, hits give low values 0.942 | locus YFR019W, strain FAB1, hits give low values 0.874 | locus YFR028C, strain CDC14, hits give low values 0.895 | locus YHR079C, strain IRE1, hits give low values 0.632 | locus YHR082C, strain KSP1, hits give low values 0.635 | locus YHR205W, strain SCH9, hits give low values 0.622 | locus YIL147C, strain SLN1, hits give low values 0.919 | locus YJL128C, strain PBS2, hits give low values 0.958 | locus YJL157C, strain FAR1, hits give low values 0.847 | locus YJR016C, strain ILV3, hits give low values 0.914 | locus YJR066W, strain TOR1 (second series), hits give low values 0.797 | locus YKL048C, strain ELM1, hits give low values 0.889 | locus YKL067W, strain YNK1, hits give low values 0.856 | locus YKL101W, strain HSL1, hits give low values 0.889 | locus YKL193C, strain SDS22, hits give low values 0.891 | locus YLR133W, strain CKI1, hits give low values 0.844 | locus YLR403W, strain SFP1, hits give low values 0.689 | locus YML070W, strain DAK1, hits give low values 0.77 | locus YMR001C, strain CDC5, hits give low values 0.901 | locus YMR205C, strain PFK2 (second series), hits give low values 0.854 | locus YMR277W, strain FCP1, hits give low values 0.892 | locus YNL006W, strain LST8, hits give low values 0.939 | locus YNL020C, strain ARK1, hits give low values 0.868 | locus YNL161W, strain CBK1, hits give low values 0.908 | locus YNL222W, strain SSU72, hits give low values 0.938 | locus YNL307C, strain MCK1 (second series), hits give low values 0.847 | locus YOL078W, strain AVO1, hits give low values 0.898 | locus YOL136C, strain PFK27, hits give low values 0.846 | locus YOR061W, strain CKA2, hits give low values 0.925 | locus YOR329C, strain SCD5, hits give low values 0.933 | locus YPL031C, strain PHO85, hits give low values 0.687 | locus YPL209C, strain IPL1, hits give low values 0.919 | locus YPR025C, strain CCL1, hits give low values 0.92 | locus YPR106W, strain ISR1, hits give low values 0.919 | locus YPR111W, strain DBF20, hits give low values 0.902 | strain TSCII, hits give low values 0.88

c1ccc(-c2csc(-c3ccncc3)n2)cc1
active: locus YAL013W, strain DEP1, hits give low values 0.916 | [2] 0.22 | locus YKL190W, strain CNB1, hits give low values 0.894 | locus YLR039C, strain RIC1, hits give low values 0.371 | locus YLR085C, strain ARP6, hits give low values 0.535 | locus YLR262C, strain YPT6, hits give low values 0.384 | locus YML094W, strain GIM5, hits give low values 0.814 | locus YNL298W, strain CLA4 (second series), hits give low values 0.829 | locus YOL006C, strain TOP1, hits give low values 0.379 | locus YPL241C, strain CIN2, hits give low values 0.8 | locus YPR135W, strain CTF4, hits give low values 0.515
inactive: locus YBR229C, strain ROT2, hits give low values 0.979 | locus YCL061C, strain MRC1, hits give low values 0.944 | [1] 0.967 | locus YDR150W, strain NUM1, hits give low values 0.934 | locus YEL061C, strain CIN8, hits give low values 0.914 | locus YGR078C, strain PAC10, hits give low values 0.974 | locus YGR229C, strain SMI1, hits give low values 0.958 | locus YHR087W, strain rtc3, hits give low values 0.981 | locus YJL187C, strain SWE1, hits give low values 1.03 | locus YJR043C, strain POL32, hits give low values 0.974 | locus YJR075W, strain HOC1, hits give low values 0.987 | locus YLR058C, strain SHM2 (second series), hits give low values 0.972 | locus YMR219W, strain ESC1, hits give low values 0.971 | locus YMR263W, strain SAP30, hits give low values 0.946 | locus YMR307W, strain GAS1, hits give low values 0.737 | locus YNL128W, strain TEP1, hits give low values 0.937 | locus YNL153C, strain GIM3, hits give low values 0.964 | locus YNL322C, strain KRE1, hits give low values 0.989 | locus YNR030W, strain Alg12, hits give low values 0.901 | locus YPL055C, strain LGE1, hits give low values 0.832
